# Results reported in publication PMC7862700, “An all-to-all approach to the identification of sequence-specific readers for epigenetic DNA modifications on cytosine”.
# Columns and labels:
# Test in all cases: DAPPL (digital affinity profiling via proximity ligation, sequencing); 10 mM Tris-HCl pH 7.5, 50 mM NaCl, 1 mM DTT, 4% glycerol, room temperature, 30 min; GST-TFs on glutathione beads, 16-mer random dsDNA library, 0.1% formaldehyde crosslink after washing; high values mean tight binding
# Settings in all cases: protein: recombinant; tags: N-terminal GST; dsDNA, one strand shown
# [1] = biological target: T1, FLI1 (Homo sapiens, UniProt Q01543 1-452)
# T1 sequence: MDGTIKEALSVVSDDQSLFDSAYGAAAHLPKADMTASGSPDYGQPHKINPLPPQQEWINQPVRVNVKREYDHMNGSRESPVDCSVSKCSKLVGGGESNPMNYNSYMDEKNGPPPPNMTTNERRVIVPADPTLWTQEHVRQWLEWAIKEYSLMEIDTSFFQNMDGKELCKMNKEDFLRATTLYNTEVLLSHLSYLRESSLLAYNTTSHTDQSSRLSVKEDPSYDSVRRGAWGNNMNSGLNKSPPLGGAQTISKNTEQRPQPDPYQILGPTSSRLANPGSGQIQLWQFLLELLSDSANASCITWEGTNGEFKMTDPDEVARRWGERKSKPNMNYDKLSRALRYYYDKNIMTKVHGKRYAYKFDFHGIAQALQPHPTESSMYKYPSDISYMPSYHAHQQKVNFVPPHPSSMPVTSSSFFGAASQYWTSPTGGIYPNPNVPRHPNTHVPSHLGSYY
# Summary of the method: (§1)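 Human transcription factors carrying a GST fusion were produced in yeast, bound to glutathione beads, tagged with DNA barcodes and pooled together with a tag-only sample. Each pool was held with 200 nmole of a random double-stranded 16-mer DNA library in Tris/NaCl/DTT/glycerol buffer for 30 min at room temperature, then washed, crosslinked in 0.1% formaldehyde, proximity-ligated with BsaI/T4 ligase (1 h, 37 °C), PCR-amplified and sequenced on an Illumina NextSeq500. Binding signal is the read frequency of each hexamer for a given factor divided by its frequency in the tag-only sample.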
# [2] = biological target: T2, ELK1 (Homo sapiens, UniProt P19419 1-428)
# T2 sequence: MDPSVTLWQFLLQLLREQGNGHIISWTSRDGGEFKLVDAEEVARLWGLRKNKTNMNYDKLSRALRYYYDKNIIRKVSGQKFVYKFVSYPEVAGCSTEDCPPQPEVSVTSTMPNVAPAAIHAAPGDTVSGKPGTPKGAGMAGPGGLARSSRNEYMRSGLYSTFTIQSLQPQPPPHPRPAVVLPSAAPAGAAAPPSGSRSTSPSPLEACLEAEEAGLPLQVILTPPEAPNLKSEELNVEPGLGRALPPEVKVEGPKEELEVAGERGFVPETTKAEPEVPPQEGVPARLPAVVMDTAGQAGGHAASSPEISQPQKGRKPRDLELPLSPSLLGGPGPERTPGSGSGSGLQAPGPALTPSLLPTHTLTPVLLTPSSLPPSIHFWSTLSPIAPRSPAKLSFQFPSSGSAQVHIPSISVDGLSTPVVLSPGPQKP
# Summary of the method: as §1
# [3] = biological target: T3, GABPA (Homo sapiens, UniProt Q06546 1-454)
# T3 sequence: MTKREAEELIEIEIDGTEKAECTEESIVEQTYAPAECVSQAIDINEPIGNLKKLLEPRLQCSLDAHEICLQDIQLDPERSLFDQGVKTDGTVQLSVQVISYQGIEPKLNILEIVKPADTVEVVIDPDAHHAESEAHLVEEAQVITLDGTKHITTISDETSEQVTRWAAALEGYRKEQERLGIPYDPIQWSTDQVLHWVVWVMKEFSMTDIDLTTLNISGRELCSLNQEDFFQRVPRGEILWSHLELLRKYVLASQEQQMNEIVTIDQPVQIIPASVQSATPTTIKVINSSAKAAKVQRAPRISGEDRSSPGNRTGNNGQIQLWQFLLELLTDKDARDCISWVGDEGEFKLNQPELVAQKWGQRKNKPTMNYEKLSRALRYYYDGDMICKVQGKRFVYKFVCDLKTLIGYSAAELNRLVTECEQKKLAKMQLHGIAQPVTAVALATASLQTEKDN
# Summary of the method: as §1
# [4] = biological target: T4, ERG (Homo sapiens, UniProt P11308 1-479)
# T4 sequence: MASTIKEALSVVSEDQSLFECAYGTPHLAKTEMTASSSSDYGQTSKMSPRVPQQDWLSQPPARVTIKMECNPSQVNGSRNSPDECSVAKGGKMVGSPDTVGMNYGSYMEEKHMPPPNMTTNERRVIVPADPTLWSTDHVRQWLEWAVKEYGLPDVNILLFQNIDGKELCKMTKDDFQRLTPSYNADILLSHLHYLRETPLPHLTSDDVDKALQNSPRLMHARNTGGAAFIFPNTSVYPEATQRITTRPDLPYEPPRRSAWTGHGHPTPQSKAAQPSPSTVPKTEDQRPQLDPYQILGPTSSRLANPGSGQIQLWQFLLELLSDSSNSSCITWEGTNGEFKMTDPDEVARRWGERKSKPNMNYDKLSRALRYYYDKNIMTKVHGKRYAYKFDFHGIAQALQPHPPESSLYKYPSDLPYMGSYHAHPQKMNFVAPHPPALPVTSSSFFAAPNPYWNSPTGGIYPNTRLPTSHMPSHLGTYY
# Summary of the method: as §1
# [5] = biological target: T5, EHF (Homo sapiens, UniProt Q9NZC4 1-300)
# T5 sequence: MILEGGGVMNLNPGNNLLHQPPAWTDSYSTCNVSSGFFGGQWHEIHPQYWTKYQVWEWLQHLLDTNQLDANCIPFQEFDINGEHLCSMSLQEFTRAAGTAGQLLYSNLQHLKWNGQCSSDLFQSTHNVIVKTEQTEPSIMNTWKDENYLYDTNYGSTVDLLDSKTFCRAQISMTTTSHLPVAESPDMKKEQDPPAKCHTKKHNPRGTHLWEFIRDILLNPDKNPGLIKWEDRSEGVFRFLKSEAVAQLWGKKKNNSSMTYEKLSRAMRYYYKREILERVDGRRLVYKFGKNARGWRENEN
# Summary of the method: as §1
# [6] = biological target: SPI1 (Homo sapiens, UniProt P17947 1-270)
# Summary of the method: as §1
# [7] = biological target: SPIB (Homo sapiens, UniProt Q01892 1-262)
# Summary of the method: as §1
# [8] = biological target: ETV5 (Homo sapiens, UniProt P41161 1-510)
# Summary of the method: as §1
# [9] = biological target: T6, SPIC (Homo sapiens, UniProt Q8N5J4 1-248)
# T6 sequence: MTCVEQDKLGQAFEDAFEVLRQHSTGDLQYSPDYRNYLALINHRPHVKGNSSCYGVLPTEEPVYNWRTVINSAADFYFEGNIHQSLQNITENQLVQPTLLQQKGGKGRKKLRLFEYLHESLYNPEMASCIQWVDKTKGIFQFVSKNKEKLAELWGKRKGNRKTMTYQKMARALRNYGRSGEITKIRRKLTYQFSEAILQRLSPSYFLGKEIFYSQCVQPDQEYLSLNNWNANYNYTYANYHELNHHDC
# Summary of the method: as §1
# [10] = biological target: ELF4 (Homo sapiens, UniProt Q99607 1-663)
# Summary of the method: as §1
# [11] = biological target: ETV1 (Homo sapiens, UniProt P50549 1-477)
# Summary of the method: as §1
# [12] = biological target: T7, ETV3L (Homo sapiens, UniProt Q6ZN32 1-361)
# T7 sequence: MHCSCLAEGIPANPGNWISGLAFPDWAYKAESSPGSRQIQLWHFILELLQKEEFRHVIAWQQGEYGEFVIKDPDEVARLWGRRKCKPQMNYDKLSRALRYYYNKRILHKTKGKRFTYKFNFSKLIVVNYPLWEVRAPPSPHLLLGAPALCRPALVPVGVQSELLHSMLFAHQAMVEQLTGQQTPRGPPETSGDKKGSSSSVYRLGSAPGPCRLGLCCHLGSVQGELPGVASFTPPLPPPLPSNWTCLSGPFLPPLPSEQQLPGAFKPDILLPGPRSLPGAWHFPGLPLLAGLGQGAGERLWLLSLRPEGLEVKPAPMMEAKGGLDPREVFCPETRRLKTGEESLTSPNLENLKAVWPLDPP
# Summary of the method: as §1
# [13] = biological target: T8, ETS2 (Homo sapiens, UniProt P15036 1-469)
# T8 sequence: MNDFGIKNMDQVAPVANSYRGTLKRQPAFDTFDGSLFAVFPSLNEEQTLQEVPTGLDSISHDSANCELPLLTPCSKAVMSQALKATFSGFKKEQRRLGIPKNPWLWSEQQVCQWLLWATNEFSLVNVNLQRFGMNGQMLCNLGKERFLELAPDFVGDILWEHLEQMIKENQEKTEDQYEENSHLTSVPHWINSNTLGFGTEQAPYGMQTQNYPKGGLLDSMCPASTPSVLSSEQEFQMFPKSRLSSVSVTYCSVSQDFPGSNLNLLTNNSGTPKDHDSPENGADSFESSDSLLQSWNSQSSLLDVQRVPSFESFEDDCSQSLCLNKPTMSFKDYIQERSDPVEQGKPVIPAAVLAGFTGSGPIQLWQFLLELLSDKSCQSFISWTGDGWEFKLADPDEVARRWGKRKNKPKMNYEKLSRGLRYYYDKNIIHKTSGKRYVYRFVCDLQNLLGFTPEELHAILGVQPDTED
# Summary of the method: as §1
# [14] = biological target: T9, ETV3 (Homo sapiens, UniProt P41162-2 1-143)
# T9 sequence: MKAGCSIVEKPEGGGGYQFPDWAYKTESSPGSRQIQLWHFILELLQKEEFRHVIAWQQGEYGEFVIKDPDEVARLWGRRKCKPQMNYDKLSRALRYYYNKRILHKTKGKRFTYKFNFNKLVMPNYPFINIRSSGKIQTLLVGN
# Summary of the method: as §1
# [15] = biological target: ETV6 (Homo sapiens, UniProt P41212 1-452)
# Summary of the method: as §1
# [16] = biological target: ELF1 (Homo sapiens, UniProt P32519 1-619)
# Summary of the method: as §1
# [17] = biological target: T10, FEV (Homo sapiens, UniProt Q99581 1-238)
# T10 sequence: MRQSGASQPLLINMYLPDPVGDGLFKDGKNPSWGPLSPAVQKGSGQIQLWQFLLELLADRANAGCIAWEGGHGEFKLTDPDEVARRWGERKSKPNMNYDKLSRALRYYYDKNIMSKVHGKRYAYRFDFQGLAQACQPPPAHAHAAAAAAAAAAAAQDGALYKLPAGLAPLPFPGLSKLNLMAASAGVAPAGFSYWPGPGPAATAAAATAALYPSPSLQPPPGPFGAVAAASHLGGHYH
# Summary of the method: as §1
# [18] = biological target: T11, SPDEF (Homo sapiens, UniProt O95238 1-335)
# T11 sequence: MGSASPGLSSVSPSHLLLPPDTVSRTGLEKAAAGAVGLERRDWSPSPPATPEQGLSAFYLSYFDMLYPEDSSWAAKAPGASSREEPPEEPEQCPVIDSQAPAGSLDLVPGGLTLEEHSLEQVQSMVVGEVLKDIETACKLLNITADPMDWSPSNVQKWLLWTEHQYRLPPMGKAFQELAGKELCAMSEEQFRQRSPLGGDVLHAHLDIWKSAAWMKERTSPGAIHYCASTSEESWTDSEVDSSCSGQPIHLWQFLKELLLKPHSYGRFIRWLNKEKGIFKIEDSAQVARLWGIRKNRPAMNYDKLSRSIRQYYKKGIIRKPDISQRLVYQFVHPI
# Summary of the method: as §1
# SPIB, sequence (Q01892 whole entry): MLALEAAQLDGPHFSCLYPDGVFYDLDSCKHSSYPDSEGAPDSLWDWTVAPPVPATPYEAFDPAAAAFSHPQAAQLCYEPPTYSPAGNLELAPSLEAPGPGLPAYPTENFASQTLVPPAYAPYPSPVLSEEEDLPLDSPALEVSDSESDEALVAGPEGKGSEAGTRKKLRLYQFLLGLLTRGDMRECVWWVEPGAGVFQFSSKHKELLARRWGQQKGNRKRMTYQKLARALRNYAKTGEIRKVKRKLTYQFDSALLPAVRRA
# ETV5, sequence (P41161 whole entry): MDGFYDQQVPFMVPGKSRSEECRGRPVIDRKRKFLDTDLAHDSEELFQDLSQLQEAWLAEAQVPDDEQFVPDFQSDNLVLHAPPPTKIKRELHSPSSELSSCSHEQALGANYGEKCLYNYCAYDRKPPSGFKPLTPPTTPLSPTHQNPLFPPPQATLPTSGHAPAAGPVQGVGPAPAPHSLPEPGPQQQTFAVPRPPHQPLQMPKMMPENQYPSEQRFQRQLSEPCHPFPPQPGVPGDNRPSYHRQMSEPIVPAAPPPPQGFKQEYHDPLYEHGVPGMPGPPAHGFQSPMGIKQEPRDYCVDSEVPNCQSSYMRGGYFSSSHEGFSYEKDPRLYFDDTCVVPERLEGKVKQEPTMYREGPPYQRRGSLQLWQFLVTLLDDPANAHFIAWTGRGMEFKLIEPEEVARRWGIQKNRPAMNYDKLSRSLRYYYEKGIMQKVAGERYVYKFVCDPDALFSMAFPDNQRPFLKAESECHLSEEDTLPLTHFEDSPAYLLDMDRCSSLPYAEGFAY
# ETV1, sequence (P50549 whole entry): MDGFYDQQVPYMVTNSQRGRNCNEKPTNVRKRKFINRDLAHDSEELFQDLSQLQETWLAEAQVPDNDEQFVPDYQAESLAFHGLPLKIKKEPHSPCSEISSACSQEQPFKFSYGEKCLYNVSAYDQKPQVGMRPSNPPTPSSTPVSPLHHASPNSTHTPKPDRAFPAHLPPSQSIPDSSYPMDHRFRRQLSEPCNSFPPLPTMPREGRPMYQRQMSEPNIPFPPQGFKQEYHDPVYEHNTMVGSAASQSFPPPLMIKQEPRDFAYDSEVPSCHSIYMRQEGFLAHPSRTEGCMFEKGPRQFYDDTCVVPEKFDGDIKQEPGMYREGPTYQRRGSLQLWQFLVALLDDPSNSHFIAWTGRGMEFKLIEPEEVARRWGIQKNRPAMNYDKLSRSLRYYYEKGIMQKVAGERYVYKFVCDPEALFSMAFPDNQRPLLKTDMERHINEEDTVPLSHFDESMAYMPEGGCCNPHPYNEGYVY
# ELF4, sequence (Q99607 whole entry): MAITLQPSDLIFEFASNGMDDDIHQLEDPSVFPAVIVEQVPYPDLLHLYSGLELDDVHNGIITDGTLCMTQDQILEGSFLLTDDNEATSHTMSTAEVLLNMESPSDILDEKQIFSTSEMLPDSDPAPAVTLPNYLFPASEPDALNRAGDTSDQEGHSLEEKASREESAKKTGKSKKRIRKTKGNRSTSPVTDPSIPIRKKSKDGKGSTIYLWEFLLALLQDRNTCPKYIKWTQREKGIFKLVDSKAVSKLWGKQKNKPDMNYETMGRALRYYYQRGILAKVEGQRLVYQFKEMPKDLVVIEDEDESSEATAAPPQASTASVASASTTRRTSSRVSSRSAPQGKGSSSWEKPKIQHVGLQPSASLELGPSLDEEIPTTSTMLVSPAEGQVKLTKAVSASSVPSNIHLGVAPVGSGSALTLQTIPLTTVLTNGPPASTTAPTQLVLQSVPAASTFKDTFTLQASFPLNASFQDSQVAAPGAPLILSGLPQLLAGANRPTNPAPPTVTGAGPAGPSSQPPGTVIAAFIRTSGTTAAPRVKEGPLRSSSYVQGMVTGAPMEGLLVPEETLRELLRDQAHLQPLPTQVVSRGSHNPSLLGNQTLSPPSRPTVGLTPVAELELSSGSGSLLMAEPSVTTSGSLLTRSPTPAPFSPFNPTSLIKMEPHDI
# ELF1, sequence (P32519 whole entry): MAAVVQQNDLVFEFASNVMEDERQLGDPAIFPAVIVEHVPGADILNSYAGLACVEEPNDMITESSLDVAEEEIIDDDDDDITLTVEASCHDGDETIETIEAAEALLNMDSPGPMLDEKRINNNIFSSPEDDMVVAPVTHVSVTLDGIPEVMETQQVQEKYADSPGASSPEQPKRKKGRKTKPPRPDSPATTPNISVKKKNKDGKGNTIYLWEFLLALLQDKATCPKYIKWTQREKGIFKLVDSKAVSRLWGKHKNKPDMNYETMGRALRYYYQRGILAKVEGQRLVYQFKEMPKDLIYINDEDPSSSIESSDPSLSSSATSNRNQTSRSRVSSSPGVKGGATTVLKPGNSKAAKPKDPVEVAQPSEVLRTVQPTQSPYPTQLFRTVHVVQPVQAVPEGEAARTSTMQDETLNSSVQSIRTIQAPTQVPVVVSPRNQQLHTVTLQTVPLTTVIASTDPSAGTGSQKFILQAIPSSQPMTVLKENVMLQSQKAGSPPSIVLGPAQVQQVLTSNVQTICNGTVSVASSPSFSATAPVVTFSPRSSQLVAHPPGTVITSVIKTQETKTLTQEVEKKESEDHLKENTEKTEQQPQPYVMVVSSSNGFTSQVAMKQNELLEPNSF
# ETV6, sequence (P41212 whole entry): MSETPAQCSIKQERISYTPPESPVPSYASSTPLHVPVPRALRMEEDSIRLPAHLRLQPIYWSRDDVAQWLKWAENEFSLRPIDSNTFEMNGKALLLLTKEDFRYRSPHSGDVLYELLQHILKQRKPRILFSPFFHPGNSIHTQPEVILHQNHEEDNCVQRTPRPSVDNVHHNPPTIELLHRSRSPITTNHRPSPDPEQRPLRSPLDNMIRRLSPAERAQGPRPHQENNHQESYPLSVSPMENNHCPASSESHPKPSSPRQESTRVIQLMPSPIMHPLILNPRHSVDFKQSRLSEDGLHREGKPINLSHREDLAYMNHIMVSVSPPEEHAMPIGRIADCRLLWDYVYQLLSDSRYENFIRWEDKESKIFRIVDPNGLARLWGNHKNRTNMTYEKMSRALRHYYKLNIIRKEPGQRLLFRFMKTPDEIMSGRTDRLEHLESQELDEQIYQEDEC
Sequence,binding signal [1],binding signal [2],binding signal [3],binding signal [4],binding signal [5],binding signal [6],binding signal [7],binding signal [8],binding signal [9],binding signal [10],binding signal [11],binding signal [12],binding signal [13],binding signal [14],binding signal [15],binding signal [16],binding signal [17],binding signal [18]
TGGTCA,"1.11 fold enrichment (6-mer frequency, TF over GST control)","1 fold enrichment (6-mer frequency, TF over GST control)","1.17 fold enrichment (6-mer frequency, TF over GST control)","1.06 fold enrichment (6-mer frequency, TF over GST control)","1.01 fold enrichment (6-mer frequency, TF over GST control)","1.05 fold enrichment (6-mer frequency, TF over GST control)","1.07 fold enrichment (6-mer frequency, TF over GST control)","1.02 fold enrichment (6-mer frequency, TF over GST control)","1.07 fold enrichment (6-mer frequency, TF over GST control)","1.06 fold enrichment (6-mer frequency, TF over GST control)","1.02 fold enrichment (6-mer frequency, TF over GST control)","1.1 fold enrichment (6-mer frequency, TF over GST control)","1.13 fold enrichment (6-mer frequency, TF over GST control)","1.01 fold enrichment (6-mer frequency, TF over GST control)","1.04 fold enrichment (6-mer frequency, TF over GST control)",,,
GGGTTC,"1.06 fold enrichment (6-mer frequency, TF over GST control)","1.02 fold enrichment (6-mer frequency, TF over GST control)","1.01 fold enrichment (6-mer frequency, TF over GST control)","1.04 fold enrichment (6-mer frequency, TF over GST control)","1.02 fold enrichment (6-mer frequency, TF over GST control)","1.11 fold enrichment (6-mer frequency, TF over GST control)","1.09 fold enrichment (6-mer frequency, TF over GST control)","1.08 fold enrichment (6-mer frequency, TF over GST control)","1.02 fold enrichment (6-mer frequency, TF over GST control)","1.12 fold enrichment (6-mer frequency, TF over GST control)","1.08 fold enrichment (6-mer frequency, TF over GST control)","1.09 fold enrichment (6-mer frequency, TF over GST control)","1.07 fold enrichment (6-mer frequency, TF over GST control)","1.1 fold enrichment (6-mer frequency, TF over GST control)",,"1.11 fold enrichment (6-mer frequency, TF over GST control)","1.03 fold enrichment (6-mer frequency, TF over GST control)","1.14 fold enrichment (6-mer frequency, TF over GST control)"
